Among all 96,000 compounds or so, about 20,000 (21%) were called active.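 How the source made its calls: active means CYP2C19 inhibition above a set limit at 5 µM in the primary screen (cut at about 50% in these data); inactive means the rest.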 Only a sample is shown.
target: Cytochrome P450 2C19 (Homo sapiens) (UniProt P33261); test: blockers of cytochrome P450 2C19 activity – biochemical, luminescence, ADME assay, primary screen (AID 778); settings: CYP2C19 Supersomes, luciferin-H EGE luminescence, 30 min; at 5 µM; stronger effect = higher value;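 further: plate controls were negative control wells for no effect and 2.5 mM tranylcypromine positive control for full effect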
Sequence (P33261 whole entry, looked up): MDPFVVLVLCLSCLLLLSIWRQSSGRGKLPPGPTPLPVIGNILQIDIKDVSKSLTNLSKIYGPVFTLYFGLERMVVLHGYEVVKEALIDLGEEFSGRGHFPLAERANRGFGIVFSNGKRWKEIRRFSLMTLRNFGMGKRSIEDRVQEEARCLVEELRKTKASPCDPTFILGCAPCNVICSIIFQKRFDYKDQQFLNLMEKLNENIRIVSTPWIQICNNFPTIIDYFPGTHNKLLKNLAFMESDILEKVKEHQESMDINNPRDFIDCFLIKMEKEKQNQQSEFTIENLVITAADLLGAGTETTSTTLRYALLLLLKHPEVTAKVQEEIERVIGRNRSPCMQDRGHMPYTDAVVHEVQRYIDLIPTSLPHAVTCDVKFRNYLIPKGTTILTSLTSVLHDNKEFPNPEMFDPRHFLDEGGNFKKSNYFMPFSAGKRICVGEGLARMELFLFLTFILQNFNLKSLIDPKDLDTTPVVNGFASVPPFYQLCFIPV

inhibition, inactive:
Cn1c(C(=O)N2CCC(C(N)=O)CC2)cc2c(=O)n(C)c3ccccc3c21 -10.1%
CCOC(=O)c1ccc(-n2c(C)nc3c(cnn3-c3ccccc3C)c2=O)cc1 -20.1%
Nn1c(SCC(=O)NC(=O)NC2CCCC2)nnc1-c1ccccc1F 27.9%
CCOc1ccccc1C(=O)NCc1ccco1 14.6%
Cc1ccccc1CSc1nnc(-c2ccccn2)n1N 43.6%
CCc1c(C)c2c(C)[nH]nc2oc1=O 34%
O=[N+]([O-])c1ccc(Oc2ccc(F)cc2Br)c2ccncc12 31%
O=C(COc1ccc(Cl)cc1)N1CCN(c2cccc(C(F)(F)F)c2)CC1 41.1%
Cn1c(CN2CCOCC2)nc2cc(NC(=O)c3ccc(Cl)cc3)ccc21 4.8%
CCCCOC(=O)CNc1nnc(SCC(=O)OCC)[nH]c1=O -15.4%
OC1CN=C2Sc3ccccc3N2C1 (centres undefined) -7.4%
CCOC(=O)CCc1c(C)c(C#N)c2[nH]c3ccccc3n2c1=O 27.1%
Cn1c2c(c(=O)n(C)c1=O)CN(Cc1ccco1)CN2 0.4%
O=C(NCCc1ccccc1)/C(=C\c1ccc([N+](=O)[O-])cc1)NC(=O)c1ccccc1 -1.2%
Cc1cccn2c(=O)c(/C=C3\SC(=S)N(CC(C)C)C3=O)c(NCCCOC(C)C)nc12 14.7%
Nc1ccccc1SCc1cc([N+](=O)[O-])cc2c1OCOC2 19.4%
CC(C)Oc1ccc(C2NC(=O)NC2=O)cc1 (centres undefined) -16.7%
O=C(CN1C(=O)C2C3C=CC(C3)C2C1=O)NCC1COc2ccccc2O1 (centres undefined) 0.4%
CCOc1cccc(-c2nnc3sc(COc4ccc(OC)cc4)nn23)c1 19.8%
O=C(NCCCN1CCN(Cc2ccccc2)CC1)C1CCN(S(=O)(=O)N2CCCC2)CC1 -1.9%
NC(CSC12CC3CC(CC(C3)C1)C2)C(=O)O (centres undefined) 12.9%
CCn1c(NC(=O)c2ccccc2)c(-c2cccs2)c(=O)c2ccccc21 -4.5%
COc1cccc(NC(=O)c2nn(C34CC5CC(CC(C5)C3)C4)cc2[N+](=O)[O-])c1 9.7%
Cc1ccc2cc(C#N)c(SCC(=O)NCC3CCCO3)nc2c1C (centres undefined) -2.3%
c1ccc(Cc2nn3c(Cn4cnc5ccccc54)nnc3s2)cc1 39%
CC(C)COC(=O)C1C2C=CC3(CN(C(C)c4ccc(Br)cc4)C(=O)C13)O2 (centres undefined) 31%
O=C(/C=C\NCC(=O)c1ccccc1)c1ccccc1 46.4%
N#Cc1cccc(CSc2nnc(CCCO)n2-c2ccccc2)c1 8.4%
COc1ccc(C2=NOC(C(=O)NCc3ccco3)C2)cc1OC (centres undefined) -4.7%
c1nnc2c3c4c(sc3ncn12)CCC4 1.2%
O=C(NCCCN1CCOCC1)c1cnn2c(-c3ccccc3)cc(-c3ccccc3)nc12 -3.7%
CN(C)c1cc(N)c2ccccc2n1 (tested in a mixture with another compound) -9.5%
COc1ccc(Cc2nnc(SCC(=O)c3cccc([N+](=O)[O-])c3)n2C)cc1 15.5%
CCc1ccccc1N(CC(=O)N1CCN(c2ccccc2F)CC1)S(C)(=O)=O -6.6%
CCCCN(C)Cc1c(C)[nH]c2ccc(Cl)cc2c1=O -11.4%
O=C(C1CCCO1)N(Cc1ccccc1)c1ccccc1 (centres undefined) 0%
Cn1c(=O)c2c(n(Cc3ccccc3)c1=O)NC(=O)C2CC(=O)N1CCc2ccccc2C1 (centres undefined) -9.3%
COC(=O)c1cc(NC(=O)C2C3C=CC(C3)C2C(=O)O)cc(C(=O)OC)c1 (centres undefined) 2.5%
CN1C(=O)C(CC(N)=O)N(NC(=O)c2ccc(Cl)cc2)C1=S (centres undefined) -7.8%
CSc1ccc(-c2c(C#N)c(N)nc3c2c(C)nn3-c2ccccc2)cc1 4.1%
Cc1ccc(C)c(NC(=O)C2CC(=O)N(C(C)C)C2)c1 (centres undefined) -10.6%
O=C(c1ccco1)N1CCN=C1SCc1cccc(Cl)c1 20.6%
Cc1nc(N2CCCC2C(=O)O)c2oc3ccccc3c2n1 (centres undefined) 2.4%
CCCOC(=O)c1[nH]c2c(c1C)C(=O)CC(c1cccs1)C2 (centres undefined) 39.9%
C#CCNc1nc(C(C)C)nc2c1nnn2Cc1ccccc1F 37.3%
COc1cccc(CNc2nc3nc4c(c(=O)n3[nH]2)CCC4)c1 -17.3%
CC(C)C(NC(=O)OCc1ccccc1)C(=O)OCC(=O)N1C(C)CCCC1C (centres undefined) 40.3%
NC(=O)C1CCN(C2OC(=O)c3ccccc32)CC1 (centres undefined) -2%
Cc1c(Nc2cc(N3CCCC(C)C3)c3nonc3c2[N+](=O)[O-])c(=O)n(-c2ccccc2)n1C (centres undefined) 19.5%
O=c1c([N+](=O)[O-])cc(C(F)(F)F)cn1Cc1cccc(Cl)c1 24.2%
CC1CCc2c(sc3c2C2=NS(=O)(=O)CCN2C=N3)C1 (centres undefined) -10%
NC(=O)c1c(NC(=O)CSc2nnc(-c3ccco3)n2N)sc2c1CCCC2 33.7%
CCOc1nc(-c2ccc(OC)cc2)ccc1-c1noc(-c2cc(OC)c(OC)c(OC)c2)n1 8%
CCn1c(O)c(N=NC2=NC(=O)CS2)c2cc(C)ccc21 14.8%
O=C(CN1C(=O)C2C3C=CC(C3)C2C1=O)Nc1nc(-c2ccccn2)cs1 (centres undefined) -13.1%
O=C(CSCc1ccccc1Cl)NNC(=O)c1ccccc1 40.1%
ON=C1/C(=N\O)CC2(C/C1=N/O)OCCO2 -10.5%
C=CCn1c(CC(=O)Nc2cccc(OC)c2)nnc1SCC(=O)NC1CCCCC1 -6%
Cc1ccc(S(=O)(=O)NCC(=O)OCC(=O)N2CCc3ccccc32)cc1 -3.8%
CN(C)/C=C1/Nc2ccccc2C1=O 14.3%
O=C(CN(c1ccc2c(c1)OCCO2)S(=O)(=O)c1ccccc1)Nc1ccc2c(c1)OCO2 26.7%
CCOC(=O)N1CCC(NC(=O)Cn2cc3c(n2)CCCCC3)CC1 1.5%
Cc1ccc(OS(=O)Nc2cccc3nccnc23)cc1 (centres undefined) 38.8%
O=C(CNS(=O)(=O)c1ccc(Br)s1)N1CCN(C(=O)c2ccco2)CC1 26.7%
COCCn1c(CN2CCC(Cc3ccccc3)CC2)nc2c1c(=O)n(C)c(=O)n2C 49.4%
COc1ccccc1C(=O)N1CCNC(=O)C1CC(=O)Nc1ccc(Cl)cc1 (centres undefined) 12.1%
Cc1ccc(C(=O)N2CCCC2)c(F)c1F 9.6%
CC(C)(C)NS(=O)(=O)CC12CCC(CC1=O)C2(C)C (centres undefined) 17.8%
Cc1ccccc1CS(=O)(=O)CC1(O)CCN(C(=O)c2cccc(C(F)(F)F)c2)CC1 19.1%
CC(C)C(NC(=O)c1cccc(S(=O)(=O)N2CCOCC2)c1)C(=O)NCCc1ccccn1 (centres undefined) -13.9%
CCOC(=O)C1C(=O)C=C(c2ccc(OC)cc2)CC1c1ccco1 (centres undefined) 28.1%
COc1ccc(-c2csc3nc(-c4ccccc4F)oc(=O)c23)cc1OC 25.3%
COc1ccc2nc(N3CCCC(O)C3)c(C#N)cc2c1 (centres undefined) 42.8%
COc1ccccc1NC(=O)/C=C/C(N)=O -0.2%
Cc1cc(C(F)(F)F)n2ncc(-c3ccccc3)c2n1 21.2%
CN(c1cccc(NC(=O)Nc2ccc(Cl)cc2)c1)S(C)(=O)=O 28.5%
O=C(NC12CC3CC(CC(C3)C1)C2)N1CCCC(CO)C1 (centres undefined) 6.5%
C=C(C)Cn1c(SCC(=O)NCc2ccco2)nc2sc3c(c2c1=O)CCC3 7.7%
COc1cc(C(=O)Nc2oc(-c3ccccc3)c(-c3ccccc3)c2C#N)cc(OC)c1OC 27.1%
CN1CCCN(S(=O)(=O)c2ccc3c(c2)OCCO3)CC1 -1.5%
COc1ccc(NC(=O)C2CCCN(S(=O)(=O)c3cccc4cccnc34)C2)cc1 (centres undefined) 17.5%
CCOc1cc(CN2CCN(C(=O)CC(C)C)CC2)ccc1OC -10.6%

inhibition, active:
O=c1[nH][nH]c(C(F)(F)F)c1C=NCc1ccccc1Cl 93.3%
O=C(NCCCn1ccnc1)Nc1ccc(Cl)cc1Cl 97.4%
O=C(CN1CCN(c2ccc(Cl)cc2)CC1)N1CCCC1 62.9%
Cc1ccc(C)n1-c1ccncc1 56.5%
CN(C)c1ccc(/C=C2\NC(=S)N(Cc3ccccc3)C2=O)cc1 57.6%
Cc1nn(Cc2ccc(Cl)c(Cl)c2)c(C)c1NC(=O)c1cc(C2CC2)on1 95%
Cc1ccc(SCC(=O)c2sc(-c3ccccc3)nc2C)cc1 60.9%
Cc1cc(NC(=O)CCC(=O)N(c2cccc(F)c2)C(C(=O)NC2CCCC2)c2ccncc2)no1 (centres undefined) 76.4%
CCc1ccc(CNC(=O)C2CCCN(c3nc4ccccc4o3)C2)cc1 (centres undefined) 65.8%
CCCCn1nc(C(=O)N2CCc3ccccc32)c2ccccc2c1=O 69.6%
CC1(C)NC(=O)N(CCCCSc2ccc(Cl)cc2)C1=O 87.5%
CSc1ccc(S(=O)(=O)Nc2cccc(F)c2)cc1 99.4%
Cc1cccc(OCCCC(=O)Nc2ccc(S(=O)(=O)N3CCCC3)cc2)c1 50.1%
c1ccc2c(-c3nn4nnnc4c4ccccc34)cccc2c1 78.9%
COc1ccccc1NC(=O)CSc1nnc(Cc2cccn2C)n1-c1ccc(F)cc1 66.3%
CCSc1ccccc1C(=O)NCc1ccc(OC)cc1 96.2%
O=C(Nc1ccccc1)c1ccc2c(c1)OCO2 81.4%

Reference: PubChem BioAssay AID778 (Sanford-Burnham Center for Chemical Genomics, 2007)
